In all, about 110,000 compounds were measured (“z-score”: median about -0.1, highest 2% from about 2 on). The list comes from a sample in which the highest values are over-represented; it also holds similar structures and randomly drawn compounds. The source made the active and inactive calls.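 How the source made its calls: active means z-score in the third read window above 3 or below -3; inactive means the rest.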
What follows are compounds tested against Metabotropic glutamate receptor 8 (Rattus norvegicus) (UniProt P70579) (assay: mGluR8 Gi/Go-coupled signaling modulation – cell-based, rat, thallium flux, HTS, primary screen (AID 488969)). Details: HEK293 rat mGluR8, GIRK (G protein-gated inwardly rectifying potassium channel) thallium flux, FluoZin2; at 10 µM; stronger effect = higher value; submaximal glutamate (EC20) added with thallium.
Sequence of Metabotropic glutamate receptor 8 (Rattus norvegicus) (P70579 whole entry, looked up): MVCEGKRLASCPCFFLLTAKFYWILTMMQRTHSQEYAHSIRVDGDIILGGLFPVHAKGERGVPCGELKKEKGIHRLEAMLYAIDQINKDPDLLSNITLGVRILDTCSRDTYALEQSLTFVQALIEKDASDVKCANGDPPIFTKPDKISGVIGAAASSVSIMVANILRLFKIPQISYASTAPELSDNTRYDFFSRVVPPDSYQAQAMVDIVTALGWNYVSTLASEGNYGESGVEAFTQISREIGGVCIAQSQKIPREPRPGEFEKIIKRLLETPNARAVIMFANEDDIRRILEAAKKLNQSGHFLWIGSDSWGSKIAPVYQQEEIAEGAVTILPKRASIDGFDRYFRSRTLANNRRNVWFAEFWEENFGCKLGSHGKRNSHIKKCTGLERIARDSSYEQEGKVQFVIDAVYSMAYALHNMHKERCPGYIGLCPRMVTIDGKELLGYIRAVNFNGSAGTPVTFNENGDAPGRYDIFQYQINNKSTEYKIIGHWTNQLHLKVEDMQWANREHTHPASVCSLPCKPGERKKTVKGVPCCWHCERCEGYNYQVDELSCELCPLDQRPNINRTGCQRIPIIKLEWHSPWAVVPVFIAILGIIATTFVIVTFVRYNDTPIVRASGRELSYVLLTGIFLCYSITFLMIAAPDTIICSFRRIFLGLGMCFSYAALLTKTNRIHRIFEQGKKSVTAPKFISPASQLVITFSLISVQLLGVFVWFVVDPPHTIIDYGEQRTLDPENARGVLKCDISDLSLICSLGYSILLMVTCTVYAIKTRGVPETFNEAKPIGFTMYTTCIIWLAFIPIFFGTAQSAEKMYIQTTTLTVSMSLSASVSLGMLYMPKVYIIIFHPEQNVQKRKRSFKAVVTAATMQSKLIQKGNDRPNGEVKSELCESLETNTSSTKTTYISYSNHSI
Compound COc1ccc(Cn2c(O)cc(=O)[nH]c2=O)cc1 has a z-score of 0.277. In the case of COc1cc(NS(=O)(=O)c2ccc(Br)s2)cc(OC)c1, the z-score was 0.398. With O=C(CS(=O)(=O)Cc1ccccc1)Nc1ccc(S(=O)(=O)N2CCOCC2)cc1 the z-score was -0.109. In the case of N#Cc1nc(-c2ccccc2F)oc1N1CCCC1, the z-score was -0.139. O=C(Nc1ccc(N2CCOCC2)cc1N1CCOCC1)c1cccs1 was tested, and the z-score was -0.508. Cc1occc1-c1nnc(SCc2cc(=O)n3cc(Br)ccc3n2)n1C showed a z-score of 0.0968. Compound CN1CCN(C(=O)c2cc(-c3ccccc3)on2)CC1 has a z-score of 0.0853. With COc1ccc(C2C3=C(CC(C)(C)CC3=O)Nc3cc4c(cc32)OCO4)cc1 (stereo unspecified) the z-score was -0.138. CC(=O)Nc1nc(=S)ss1 gave a z-score of 0.468. For Cc1ccc(C(=O)NC(=S)Nc2ccc(NC(=O)c3cccc(Cl)c3)cc2)cc1, the z-score was -0.278. Cc1cccc(OCC(=O)Nc2ccc(N3CCN(C(=O)c4ccccc4)CC3)cc2)c1 was tested, and the z-score was -0.0735. O=C(NCc1ccc(F)cc1)c1cc(S(=O)(=O)N2CCOCC2)ccc1F was tested, and the z-score was 0.0221. CC(C)(C)c1ccc(OCC(=O)N/N=C/c2ccsc2)cc1 was tested, and the z-score was 0.2. COC(=O)c1ccccc1NC(=O)c1cc(-c2ccc(O)cc2)on1 showed a z-score of -0.322. With COc1ccc(Cn2c(-c3ccco3)nc3oc4cc(OC)ccc4c(=O)c3c2=O)cc1 the z-score was 2.22. Compound Cn1c(SCC(=O)NCc2ccco2)nc2ccccc2c1=O has a z-score of -0.354. Work on CCOC(=O)c1[nH]c(C)c(/C(O)=C2\C(=O)C(=O)N(CCN(C)C)C2c2ccc(C)o2)c1C (stereo unspecified) yielded a z-score of -0.288. Work on CCOc1ccc(-c2nnn(CC(=O)NCc3ccco3)n2)cc1OCC yielded a z-score of 0.241. Work on CCN(CC)S(=O)(=O)c1cccc(C(=O)N2CC(O)CC2C(=O)OC)c1 (stereo unspecified) yielded a z-score of -0.00902. Compound CS(=O)(=O)Nc1ccc(C(=O)NC2CCCC2)cc1 has a z-score of -0.00695. For Cc1ccc([N+](=O)[O-])cc1N/C=C/C(=O)c1ccco1, the z-score was -0.039. CCCN1C(=O)/C(=C/c2ccc(C)s2)NC1=S was tested, and the z-score was 13.9 (active). For COc1ccc(N2C(=O)CC(Nc3ccc(C)cc3)C2=O)cc1 (stereo unspecified), the z-score was -0.557. Compound c1ccc(-c2nc(CSc3n[nH]c(-c4cccs4)n3)cs2)cc1 has a z-score of 0.259. Compound CC(C)NC(=O)c1ccccc1NC(=O)/C=C/c1cccc([N+](=O)[O-])c1 has a z-score of -0.52. Compound O=C(CSCC(=O)N1CCCCC1)Nc1nc(-c2ccc(Cl)s2)cs1 has a z-score of 2.68. Work on CC(C)(C)n1ncc2c(=O)n(Cc3ccc(Cl)cc3Cl)cnc21 yielded a z-score of -1.25. COc1cc(NC(=O)c2cc(OC)c(OC)c(OC)c2)c(OC)cc1NC(=O)CN1CCCCC1 gave a z-score of -2.33. CC(C)c1cc(C(F)(F)F)n2nc(C(=O)Nc3ccc4c(c3)OCO4)cc2n1 was tested, and the z-score was 4.57 (active). CCn1c(CCn2ccnc2C)n[nH]c1=S was tested, and the z-score was 0.253. In the case of C[N+]1=C(/C=C/Nc2ccccc2Cl)C(C)(C)c2ccccc21, the z-score was 0.3. CCOC(=O)/C(C#N)=C/C1=C(N2CCCC2)CC(C)(CC)OC1 (stereo unspecified) showed a z-score of -0.501. Cc1ccc(NC(=O)c2ccncc2)cc1[N+](=O)[O-] was tested, and the z-score was -0.142. For CCCCCc1ccc(S(=O)(=O)NCCc2ccncc2)cc1, the z-score was 0.483. With CCN(CC)C(=S)SCC(=O)Nc1nc(-c2ccccc2)c(-c2ccccc2)o1 the z-score was -0.0668. O=C(c1cccc(F)c1)N1CCc2ccccc21 was tested, and the z-score was -0.134. For Brc1ccc(-c2cn3c(n2)CCc2ccc4cccnc4c2-3)cc1, the z-score was 0.098. Compound CC1(C)CC(=O)C2=C(C1)OC(N)=C(C#N)C2c1cn(-c2ccccc2)nc1-c1ccc(F)cc1 (stereo unspecified) has a z-score of -0.436. In the case of O=C(NCCCc1ccccc1)Nc1ccccc1, the z-score was 0.456. O=C(Nc1nnc(-c2ccco2)o1)c1ccc2ccccc2c1 showed a z-score of 2.95. With Fc1ccc(NC(=S)NN=C2CCCCCC2)cc1 the z-score was 12 (active). With COC(=O)c1ccc(CSc2nnc(Nc3ccccc3OC)s2)o1 the z-score was 4.01 (active). Cc1ccc(NC(=O)CSCCc2ccccn2)nc1 gave a z-score of 0.022. COc1ccc(Nc2nc(N)nc(COc3ccc(OC)cc3)n2)cc1 was tested, and the z-score was -0.113. Work on C/C(=N\NC(=O)c1nonc1N)c1cccs1 yielded a z-score of 0.127. CC1CCN(C(=S)Nc2ccc(SC(F)F)cc2)CC1 was tested, and the z-score was 0.000321. Compound COc1ccc(-c2csc(Nc3ccc(S(N)(=O)=O)cc3)n2)cc1 has a z-score of -0.213. COC(=O)c1ccc(/C=N\N2CCN(Cc3ccc(C)cc3)CC2)cc1 showed a z-score of -0.269. C/C(=N\O)C(C)NC(=O)c1ccccc1 (stereo unspecified) was tested, and the z-score was 3.54 (active). Nc1nc2n(n1)C(c1cccs1)CC(c1ccccc1)N2 (stereo unspecified) gave a z-score of -0.0568. With O=C(N/N=C/c1cccn1-c1ccc([N+](=O)[O-])cc1)C(O)c1ccccc1 (stereo unspecified) the z-score was 0.181. Compound CCNC(=S)NNC(=O)c1csc2c1CCC(C)C2 (stereo unspecified) has a z-score of 0.0328. Work on CC(=O)Nc1cccc2c1C(=O)N(c1ccc(C)cc1)C2=O yielded a z-score of 0.845. In the case of COc1cc(NC(=O)CSCc2cnn(-c3ccccc3)c2-n2cccc2)cc(OC)c1, the z-score was 7.86 (active). Compound CCc1ccccc1NC(=O)CSc1ncn[nH]1 has a z-score of -0.0941. In the case of Cc1ccc(NC(=S)c2nc3ccccc3[nH]2)c(C)c1, the z-score was 6.64 (active). With Cc1cccc(N2CCN(C(=O)Cn3cnc4c3c(=O)n(C)c(=O)n4C)CC2)c1C the z-score was -0.973. In the case of OCc1ccc(O)c2ncccc12, the z-score was 0.138. For O=C(NC(=S)N1CCCCC1)C12CC3CC(CC(C3)C1)C2, the z-score was 5.6 (active). CCOC(=O)Cc1c(C)nc2cc(-c3ccc(C)cc3)[nH]n2c1=O was tested, and the z-score was 0.0804. Work on CCC(=O)NCc1cc(-c2nn(C)c(=O)c3ccccc23)ccc1C yielded a z-score of -0.415. Cc1ccccc1C(=O)NC(=S)Nc1ccc(Oc2ccc(Cl)cc2)cc1 was tested, and the z-score was 2.74. With CCCCn1c(SCC(=O)N2CCOCC2)nnc1-c1ccoc1C the z-score was 1.9. Work on O=C(CNC1CCCCCC1)Nc1ccc(N2CCCC2)cc1 yielded a z-score of 2.66. CCC(=O)Nc1c(C(=O)N2CCCCCC2)cnn1-c1ccc(C)c(C)c1 showed a z-score of 2.47. In the case of Cc1cc(C)nc(NS(=O)(=O)c2ccc(N/C=C3\CCCC3=O)cc2)n1, the z-score was -0.331. With CN(C)c1ccc(/C=C/C(=O)c2ccccc2)cc1[N+](=O)[O-] the z-score was -0.207. Work on CCCCNC(=O)CCCCCNS(=O)(=O)c1ccc(OC)cc1 yielded a z-score of 1.14. CCCCn1c(SCC(=O)Nc2cc(C)on2)nnc1-c1cccnc1 was tested, and the z-score was 2.11. For Cc1ccc(CNCCC2=CCCCC2)cc1, the z-score was 2.07. In the case of COc1ccc2[nH]c(C)c(C(=O)CN3CCOCC3)c2c1, the z-score was 0.0884. CC(=O)Nc1c(C)ccc2nsnc12 gave a z-score of 0.0413. With S=C(Nc1ccccc1)c1nc2ccccc2s1 the z-score was 2.64. CNC(=O)C1=C(C)Nc2nc3ccccc3n2C1c1cccc(OC)c1 (stereo unspecified) gave a z-score of -0.775. Compound CC(=O)N(Cc1ccc(F)cc1)C1=C(NCCc2ccccc2)C(=O)c2ccccc2C1=O has a z-score of 1.71e-05. Compound COc1cc(/C(C)=N/NC(=S)NC(C)C)cc(OC)c1OC has a z-score of -0.0595. In the case of O=C1N=C(c2ccccc2)S/C1=C\c1cccs1, the z-score was 2.92. Cc1cc(OCC(=O)Nc2ccc(F)c(F)c2)nc(C(C)C)n1 gave a z-score of 0.156. COC(=O)c1sccc1NC(=O)CSc1cc(Cl)ccc1Cl showed a z-score of -0.165. CC(=O)N1CCC(=NNc2ccc(S(=O)(=O)N3CCOCC3)cc2[N+](=O)[O-])CC1 showed a z-score of 0.476. For Cc1cccc(NC(=S)NCCc2c[nH]c3ccccc23)c1, the z-score was 0.201. Compound Cc1cc(C)c2nc(NC(=O)C3CCCO3)sc2c1 (stereo unspecified) has a z-score of 0.217. COc1ccc(NC2CS(=O)(=O)CC2NCc2ccccc2)cc1 (stereo unspecified) gave a z-score of 0.261. Compound Nc1ccccc1SCC(=O)Nc1ccc(N2CCOCC2)cc1 has a z-score of 2.53. With COc1ccccc1N1CCN(Cc2ccc(O)c3ncccc23)CC1 the z-score was -0.0396. For COCCCNC(=O)C1CCCCN1S(=O)(=O)c1ccc(F)cc1 (stereo unspecified), the z-score was 0.633. For N=c1n(CCO)c2ccccc2n1CCOc1ccccc1, the z-score was -0.208. O=C(CCCn1c(=S)[nH]c2ccccc2c1=O)NC1CCCCC1 was tested, and the z-score was 0.0447. COc1ccc(-c2cc(C(F)(F)F)c(C#N)c(SCC(=O)Nc3nc(C)co3)n2)cc1 showed a z-score of -0.185. In the case of CC(C)(C)CC(C)(C)NCC(O)COc1c(F)cc(Br)cc1F (stereo unspecified), the z-score was 3.25 (active). In the case of COc1ccccc1C(=O)NC(=S)N1CCCc2ccccc21, the z-score was -0.0293. CCN1CCN(Cc2c(O)ccc3c(=O)c(-c4ccc(OC)c(OC)c4)c(C)oc23)CC1 gave a z-score of -0.348. For CCOCCCNC(=O)CN1C(=O)CSc2cc(S(=O)(=O)N3CCCCCC3)ccc21, the z-score was -0.263. With CC(C)CNC(=S)NC(=O)c1ccc([N+](=O)[O-])cc1 the z-score was 6.28 (active). CCCCn1c(CN(C)Cc2ccccc2)nc2c1c(=O)n(C)c(=O)n2C showed a z-score of 0.165. With CCCCN(CC)CCCNC(=O)CC1Nc2ccccc2NC1=O (stereo unspecified) the z-score was 0.0522. With COCCNC(=S)NNC(=O)c1ccco1 the z-score was 0.195. In the case of Cc1cc(C(=O)NCCCC(=O)O)c(C)o1, the z-score was -0.154. In the case of Cc1occc1C(=O)OCC(=O)Nc1ccc(F)cc1, the z-score was 0.794. With CCOc1ccc(NC(=O)CCNc2c(N3CCCC3)c(=O)c2=O)cc1 the z-score was -0.437. Work on CCc1ccc2nc(N3C(=O)c4oc5ccccc5c(=O)c4C3c3ccc(OC)c(OC)c3)sc2c1 (stereo unspecified) yielded a z-score of -0.133. Work on Cc1ccc(C2CC(=O)c3cnc(NC(=O)c4ccco4)nc3C2)cc1 (stereo unspecified) yielded a z-score of -0.398. With CCc1cccc(CC)c1NC(=S)N1CCn2cccc2C1c1cccnc1 (stereo unspecified) the z-score was 0.37. For COc1cccc(C(=O)Cn2c(=O)n(CC3CCCO3)c(=O)c3ccccc32)c1 (stereo unspecified), the z-score was -0.719. Work on Nc1ccccc1C(=O)NNc1ncc(C(F)(F)F)cc1Cl yielded a z-score of 0.251. Work on CCn1c(-c2cc(-c3cc(OC)ccc3OC)nc3ccccc23)n[nH]c1=S yielded a z-score of 0.132. For O=c1oc2ccccc2cc1-c1csc(NN=C2CCCCC2)n1, the z-score was -0.185. Compound Fc1ccc(C2NC(=S)NC3=C2N2CCC3CC2)cc1 (stereo unspecified) has a z-score of -0.0689. O=C(OCCN1C(=O)c2cccc3c(N4CCOCC4)ccc(c23)C1=O)c1ccccc1Cl was tested, and the z-score was -0.723. Cn1c(=O)c(NCCO)c2c3c(cccc31)C(=O)c1ccccc1-2 showed a z-score of -2.23. O=C1CCC([N+](=O)[O-])C(c2ccc(Cl)cc2Cl)N1 (stereo unspecified) was tested, and the z-score was -0.219.

Source: PubChem BioAssay AID488969 (Vanderbilt High Throughput Screening Facility, 2010)
